Assay outcomes: PubChem BioAssay, several laboratories
An excerpt weighted towards active compounds, which were near 2.4% of everything screened.
A3A deaminase: blocks human APOBEC3A ssDNA deamination. actives 0.41% (n = 330,000). P31941. inhibition, % at 20 µM. AID 493011. recombinant A3A, FAM/TAMRA ssDNA deamination fluorescence;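 active means at least 40% inhibition at 20 µM here, with at most 30% in a related deaminase screen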;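 further: plate controls were A3A with DMSO for no effect and wells lacking A3A enzyme for full effect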
ADAM17 inh: ADAM17 inhibition, QFRET primary screen. actives 0.83% (n = 370,000). inhibition, % at 6.95 µM. P78536. recombinant ADAM17, EDANS/DABCYL FRET peptide cleavage;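 active means inhibition above the mean of compounds lying between control limits plus 3 SD, set per campaign, cut at about 8.5% in these data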;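 further: 0% = DMSO-only wells as the low control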
ADAM10 inh: inhibitors of human ADAM10 | O14672 | recombinant ADAM10, EDANS/DABCYL FRET peptide cleavage, 3 h | inhibition, % at 7 µM | actives 0.62% (n = 370,000);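 active means inhibition above a per-campaign cutoff equal to the mean of compounds falling between control-based bounds plus 3 SD, cut at about 20% in these data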;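 further: 0% = DMSO wells while the 100% control is not disclosed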
Target sequence (O14672 214-748 limits assumed): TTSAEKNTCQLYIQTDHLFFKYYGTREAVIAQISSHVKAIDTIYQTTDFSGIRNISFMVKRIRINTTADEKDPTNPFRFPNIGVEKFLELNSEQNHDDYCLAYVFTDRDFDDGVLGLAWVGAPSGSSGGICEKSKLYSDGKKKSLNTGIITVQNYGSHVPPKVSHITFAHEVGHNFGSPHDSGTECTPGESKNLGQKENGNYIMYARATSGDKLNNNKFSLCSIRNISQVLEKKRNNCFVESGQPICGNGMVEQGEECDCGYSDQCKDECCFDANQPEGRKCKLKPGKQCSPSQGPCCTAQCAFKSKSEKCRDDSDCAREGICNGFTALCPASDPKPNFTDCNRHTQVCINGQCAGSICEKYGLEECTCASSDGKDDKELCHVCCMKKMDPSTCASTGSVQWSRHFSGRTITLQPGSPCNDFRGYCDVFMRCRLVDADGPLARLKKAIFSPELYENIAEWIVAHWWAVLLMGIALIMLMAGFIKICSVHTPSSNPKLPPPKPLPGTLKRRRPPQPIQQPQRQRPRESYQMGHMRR
APOBEC3G inh: blocks human APOBEC3G single-stranded DNA deamination. Q9HC16. recombinant A3G, ssDNA deamination FAM/TAMRA fluorescence. inhibition, % at 20 µM. actives 0.28% (n = 330,000);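 active means inhibition of at least 40% at 20 µM, with no more than 30% in the related APOBEC3A deaminase screen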;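 further: plate controls were DMSO wells with A3G for no effect and wells lacking A3G enzyme for full effect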
CendR NRP1 mod: NRP-1/CendR interaction modulation; AID 602438; FAM-RPARPAR peptide binding to NRP-1, fluorescence polarization; inhibition, % at 25 µM; O14786; actives 0.85% (n = 360,000);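 active means inhibition or corrected inhibition above about 18%, plus a signal ratio from 0.5 to 1.5, limit read from the data, passing the limit was not always enough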
An asterisk follows results filed as active; · = no result given.

SMILES	A3A deaminase	ADAM17 inh	ADAM10 inh	APOBEC3G inh	CendR NRP1 mod
C[C@H](CO)N1C[C@H](C)[C@@H](CN(C)S(=O)(=O)c2ccc(F)cc2)Oc2ccc(NC(=O)Nc3ccccc3)cc2C1=O	-4	6	11	-11	8
Cc1ccc(N2C(=O)C3C(C2=O)N2C(c4cccs4)C4C(=O)N(c5ccc(C)cc5)C(=O)C4N2C3c2cccs2)cc1 (stereo not given)	-3	13*	12	-7	-25
COc1ccccc1N1CCN(C2CCCN(C(=O)Cn3cccn3)C2)CC1 (stereo not given)	2	0	7	3	24*
CC1=C(C(=O)OCc2ccccc2)C(c2ccc([N+](=O)[O-])cc2)NC(=O)N1CCCC(=O)O (stereo not given)	1	1	3	-12	33*
C[C@H](NC(=O)c1nc[nH]c1C(=O)NCc1ccccc1)c1ccccc1	-3	3	15	-3	13
CCOC(=O)c1c(NC(=O)C2CCCO2)sc2c1CCC2 (stereo not given)	0	-6	-25	-2	4
CCN(c1ccccc1)S(=O)(=O)c1ccc(N2CCN(c3ccc(OC)cc3)CC2)nc1	-4	1	4	-11	2
COC(=O)C1N[C@@H]([C@@H](NC(=O)COc2ccccc2)C(=O)NC2CC2)SC1(C)C (stereo not given in full)	-3	-5	2	-8	31*
COc1ccc(Nc2nccc(-c3ccc(C#N)cc3)n2)cc1	1	-1	2	-5	-4
CN1[C@@H](Cc2ccccc2)COc2cccc(N3CCSCC3)c2S1(=O)=O	·	-8	-4	·	·
COc1ccc(/C=N\NS(=O)(=O)c2ccc(Br)cc2)cc1COc1ccccc1[N+](=O)[O-]	-2	-1	6	-3	1
c1ccc(C(c2nnnn2Cc2ccco2)N2CCN(c3nc4ccccc4s3)CC2)cc1 (stereo not given)	-17	-1	0	-4	46*
c1ccc(OCCCN2CCCC2)cc1	1	-1	5	-3	23*
CC(NC(=O)C1CCN(S(=O)(=O)c2cc([N+](=O)[O-])ccc2Cl)CC1)c1ccccc1 (stereo not given)	-4	0	-2	-7	0
O=C(COC(=O)c1ccc(F)c([N+](=O)[O-])c1)NC(=O)NCc1ccccc1	0	3	-8	6	22*
N#C/C(=C\c1ccc(OC(=O)c2ccc(Cl)s2)cc1)c1nc2ccccc2[nH]1	4	-9	-21	2	39*
CCOC(=O)c1c2c(n(Cc3ccccc3)c1C)C(=O)C(=O)c1ccccc1-2	·	0	8	·	32*
CCCC1CCC2(CC1)CCC2OC(=S)NCc1ccc(Cl)cc1 (stereo not given)	·	3	8	·	·
Cc1ccc2c(c1)N(C(=O)CSc1nncn1C)C(C)(C)c1ssc(=S)c1-2	-2	8.8*	15	-2	-4
CCC(C)c1ccc(O)c(NC(=S)NC(=O)c2cccnc2)c1 (stereo not given)	-1	7	7	-13	-4
COC(=O)c1ccccc1NC(=O)c1sc(N)nc1C	-1	0	5	-5	4
CN(C)c1ccc(CC(=O)N2CCCC(c3cc(C(=O)Nc4ccc5c(c4)OCO5)no3)C2)cc1 (stereo not given)	·	-4	3	·	33*
CCOC(=O)c1c(C)[nH]c(C)c1C(=O)COC(=O)/C=C/c1cccc(F)c1	·	4	12	·	-1
CC(NC(=O)[C@H](C)NC(=O)N1CCn2c1nc1ccccc12)c1ccccc1 (stereo not given in full)	-5	4	-4	-6	24*
O=C(CNC(=S)N(CCCN1CCOCC1)Cc1cccs1)NCc1ccccc1	-5	-5	0	0	34*
SMILES	A3A deaminase	ADAM17 inh	ADAM10 inh	APOBEC3G inh	CendR NRP1 mod
CC(/C=N/n1c(-c2ccc(C)cc2)n[nH]c1=S)=C\c1ccco1	-2	1	6	17	-23
CCC(=O)Nc1cccc(C2=NOC3(C2)C[C@@H](C(N)=O)N(C(=O)COc2ccc(Cl)cc2)C3)c1 (stereo not given in full)	0	-1	-2	-13	11
O=C(C1CCCN1S(=O)(=O)c1cccc2ccccc12)N1CCN(c2ccccc2)CC1 (stereo not given)	·	1	0	·	·
N#Cc1ccccc1NC(=O)COC(=O)CCc1ccccc1	0	1	4	-8	17*
O=S(=O)(Nc1cccc(Cl)c1)c1cccc(-n2cnnn2)c1	-4	-3	0	-12	20*
C#CCN1CC(COc2ccccc2)OCCS1(=O)=O (stereo not given)	·	-3	5	·	·
O=P(c1ccccc1)(c1ccccc1)c1ccccc1C(Br)Br	·	-4	-10	·	28*
CCOCCCNC(=O)C1CCN(S(=O)(=O)c2cc3c(cc2Br)CCN3C(=O)CC)CC1	·	-1	-3	·	·
